# Screens (PubChem)
# Sampled rows, rich in hits. Any-hit rate of the full collection: about 2.3%.
# SENP8 block-1: blocks human SENP8 cleavage of Nedd8 substrate | recombinant SENP8, Nedd8 substrate fluorescence | inhibition, % at 20 µM | 0.64% of 360,000 active | AID 602440; in the data active means inhibition mostly above about 40%, no sharp cut-off; inactive means mostly below about 27%
# Target sequence (Q96LD8 whole entry, looked up): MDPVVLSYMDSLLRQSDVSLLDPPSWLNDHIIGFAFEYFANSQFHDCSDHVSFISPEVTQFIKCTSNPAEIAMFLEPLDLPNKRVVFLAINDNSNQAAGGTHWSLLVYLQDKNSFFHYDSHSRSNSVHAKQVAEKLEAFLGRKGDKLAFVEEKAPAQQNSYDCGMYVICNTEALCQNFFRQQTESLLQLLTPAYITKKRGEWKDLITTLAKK
# HSP90 refold inh: HSP90 refolding inhibition in rabbit reticulocyte lysate. inhibition, % at 5.6 µM. 0.91% of 290,000 active. luciferase refolding luminescence, 3 h;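 active means inhibition above the screen-wide mean plus 3 SD, computed separately per campaign, cut at about 16% in these data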;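 further: inhibitors lower the luminescence because luciferase stays unfolded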
# SENP8 block-2: inhibitors of human SENP8 protease | Q96LD8 | purified SENP8, Z-RLRGG-aminoluciferin cleavage, luminescence | inhibition, % at 10 µM | 1.2% of 330,000 active | AID 2540; in the data active means inhibition above about 50%
# SENP7 block: inhibitors of human SENP7 protease; recombinant SENP7, Z-RLRGG-aminoluciferin luminescence, 40 min; inhibition, % at 5 µM; 1.5% of 330,000 active;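 active means inhibition above about 50% at the single test dose, limit read from the data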
# SENP6 inh: inhibitors of human SENP6 protease; 1.8% of 330,000 active; AID 2599; Recombinant SENP6 catalytic domain, aminoluciferin luminescence; Q9GZR1; inhibition, % at 10 µM;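 active means inhibition above about 50% at the single tested dose, limit read from the data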
# LGR2 inh: blocks bursicon-induced cAMP signaling via Drosophila LGR2; HEK293 LGR2, CRE-luciferase, bursicon-stimulated, 4 h; inhibition, % at 9.99 µM; 0.35% of 380,000 active;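 active means drop in luminescence signal, shown as inhibition above about 50% in the replicate tests, limit read from the data, passing the limit was not always enough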;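 further: agonist challenge used bursicon conditioned medium at about half maximal strength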
# SENP8 conf: human SENP8 inhibition, confirmed; inhibition, % at 12.5 µM; 40% of 6,200 active; shares compounds with SENP7 block; Recombinant SENP8, Z-RLRGG-aminoluciferin luminescence, 60 min; AID 488912;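 active means mean inhibition across replicates above about 50%, limit read from the data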
# SENP6 conf: confirmation of human SENP6 protease inhibitors | shares compounds with SENP7 block | recombinant SENP6, Z-RLRGG-aminoluciferin luminescence | inhibition, % at 12.5 µM | 58% of 6,200 active
# SENP7 confirm: human SENP7 inhibition, confirmed; shares compounds with SENP7 block; recombinant SENP7, Z-RLRGG-aminoluciferin luminescence, 40 min; inhibition, % at 12.5 µM; 69% of 6,200 active
# Casp3 select: caspase-3 inhibition (SENP selectivity assay) | purified caspase-3, Z-DEVD-aminoluciferin luminescence, 60 min | shares compounds with SENP7 block | 60% of 6,200 active | inhibition, % at 12.5 µM;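 active means mean inhibition above about 50%, limit read from the data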
# Target sequence (P42574 28-227 limits assumed): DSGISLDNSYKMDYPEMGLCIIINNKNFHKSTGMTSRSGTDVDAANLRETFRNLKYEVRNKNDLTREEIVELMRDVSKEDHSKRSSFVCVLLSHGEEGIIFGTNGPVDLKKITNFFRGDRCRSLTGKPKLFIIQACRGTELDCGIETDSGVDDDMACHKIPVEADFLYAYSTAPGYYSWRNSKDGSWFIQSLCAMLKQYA
# SENP luc ctr: counter-screen for SENP inhibitors: luminescence interference; AID 488919; 39% of 6,200 active; shares compounds with SENP7 block; inhibition, % at 12.5 µM; Pre-incubated SENP8/Z-RLRGG-aminoluciferin, luciferase luminescence interference;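 active means mean inhibition above about 50% when retested at one dose, limit read from the data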
# Hits are given with their value; . = inactive; / = not tested or not shown.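 How the source made its calls, unless noted: active means mean inhibition above about 50% in the one-dose retest (limit read from the data); inactive means the rest.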
SMILES,SENP8 block-1,HSP90 refold inh,SENP8 block-2,SENP7 block,SENP6 inh,LGR2 inh,SENP8 conf,SENP6 conf,SENP7 confirm,Casp3 select,SENP luc ctr
O=C(Oc1ccc(-c2cnc3ccccc3n2)cc1)c1cccc([N+](=O)[O-])c1,.,.,.,.,.,/,/,/,/,/,/
O=C(N[C@H]1CC[C@@H](CC(=O)N2CCc3ccccc3C2)O[C@@H]1CO)C1CCOCC1,/,/,/,/,/,.,/,/,/,/,/
COc1cc(C(=O)Nc2cc(C)ccn2)cc(OC)c1OC,.,.,.,.,.,/,/,/,/,/,/
C[C@H](CO)N1C[C@H](C)[C@H](CN(C)CC2CC2)Oc2cc(C#CC3CC3)ccc2S1(=O)=O,/,/,/,/,/,.,/,/,/,/,/
COc1ccc(NC(=O)N(C)C[C@H]2Oc3ccc(NC(=O)NC4CCCCC4)cc3C(=O)N([C@@H](C)CO)C[C@@H]2C)cc1,/,/,/,/,/,.,/,/,/,/,/
COC(=O)c1cn[nH]c1NC(=S)Nc1ccccc1C,.,.,.,.,.,/,/,/,/,/,/
COc1ccc(-c2cc(C(=O)Nc3ccccc3F)on2)cc1,.,.,.,70,.,.,.,.,.,.,.
Cc1noc(C)c1NC(=O)Nc1ccc2c(c1)C(=O)N([C@H](C)CO)C[C@@H](C)[C@H](CN(C)S(=O)(=O)c1ccccc1)O2,/,/,/,/,/,.,/,/,/,/,/
CC(C)N(CCCNC(=O)Cn1c(=O)c2cccn2c2ccc(F)cc21)Cc1ccccc1,.,.,.,61,.,.,.,.,.,.,.
CCn1c(O)c(C=NCc2ccccc2)sc1=S,.,.,.,.,.,.,/,/,/,/,/
Cc1noc(C)c1S(=O)(=O)N(C)C[C@H]1OCCCC[C@@H](C)Oc2ccc(NC(=O)c3ccccc3)cc2C(=O)N([C@@H](C)CO)C[C@@H]1C,/,/,/,/,/,.,/,/,/,/,/
CCCNC(=O)N1C[C@H](O)COC[C@@H]2O[C@H](CC(=O)NCc3ccncn3)CC[C@H]21,/,/,/,/,/,.,/,/,/,/,/
CC(C)Cc1csc(NC(=O)c2ccc(Cl)cc2)c1C(=O)O,.,.,91,.,94,.,95,97,99,87,76
Cn1cccc1C(=O)C(=O)Nc1ccc(Cl)cc1,.,.,86,95,90,/,93,93,100,90,57
COc1cc(/C=C2/C(=O)N(c3cccc(Br)c3)N=C2C)cc(OC)c1O,61,.,.,54,.,.,.,.,.,.,.
CCOC(=O)c1sc(/N=C/c2ccc(O)cc2O)cc1C,.,.,94,.,96,.,78,98,101,83,.
CC1=NN(C(N)=S)C(=O)C1N=Nc1ccc([N+](=O)[O-])cc1 (stereo not drawn),.,.,87.3,88.7,89.8,.,.,.,.,.,.
C#CCOCCOCCOCCNc1nc(N2CCN(C(=O)[C@H](Cc3ccc(O)cc3)n3cc([C@@H](N)C(C)CC)nn3)CC2)nc(N2CCN(C(=O)[C@H](CCCCN)n3cc([C@@H](N)CC(C)C)nn3)CC2)n1 (stereo partly drawn),/,.,.,.,.,/,/,/,/,/,/
CCCCOc1ccc(-c2cnc3ccccc3n2)cc1,.,.,91,95,96,70,52,64,55,83,.
CCN1CCN(C2=C(NS(=O)(=O)c3ccc(Br)cc3)C(=O)c3ccccc3C2=O)CC1,.,.,.,.,64,.,.,.,.,.,.
Cc1ccc(Cn2ccsc2=NC(=O)COC(=O)c2ccc(O)cc2O)cc1,.,.,.,.,74,.,57,55,79,.,.
CCCCNC(=O)Nc1nc2ccccc2s1,.,.,.,.,.,.,/,/,/,/,/
O=C(Nc1ccc(SC(F)(F)F)cc1)c1ccccn1,.,.,89.3,92.9,92.8,.,85.6,93.5,86.7,60.8,.
COc1ccc(/C=N\Nc2ccccn2)c(OC)c1,.,.,54,.,55,.,.,62,87,62,.
